# From article PMC5540273 (PLoS ONE, 2017)
# Assays:
# Conditions in all cases: concentration: 1 μM,replicates: in singlicate; n = 1
# LCK = test system: LCK
# LIMK1 = test system: LIMK1
# LIMK2 = test system: LIMK2
# LKB1 = test system: T1, LKB1
# T1 construct: gene STK11
# LOK = test system: T2, LOK
# T2 construct: gene STK10
# LRRK2 = test system: LRRK2
# LTK = test system: LTK
# LYN = test system: LYN
# LZK = test system: T3, LZK
# T3 construct: gene MAP3K13
# MAK = test system: MAK
# MAP3K15 = test system: MAP3K15
# MAP3K1 = test system: MAP3K1
# MAP3K2 = test system: MAP3K2
# MAP3K3 = test system: MAP3K3
# MAP3K4 = test system: MAP3K4
# MAP4K2 = test system: MAP4K2
# MAP4K3 = test system: MAP4K3
# MAP4K4 = test system: MAP4K4
# MAP4K5 = test system: MAP4K5
# MAPKAPK2 = test system: MAPKAPK2
# 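Also: KINOMEscan kinase panel screen.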
SMILES,%Inh (LCK),%Inh (LIMK1),%Inh (LIMK2),%Inh (LKB1),%Inh (LOK),%Inh (LRRK2),%Inh (LTK),%Inh (LYN),%Inh (LZK),%Inh (MAK),%Inh (MAP3K15),%Inh (MAP3K1),%Inh (MAP3K2),%Inh (MAP3K3),%Inh (MAP3K4),%Inh (MAP4K2),%Inh (MAP4K3),%Inh (MAP4K4),%Inh (MAP4K5),%Inh (MAPKAPK2)
Cc1ccc(Nc2ccnc(Nc3ccc4c(c3)CS(=O)(=O)C4)n2)cc1O.Cl [GW579362],97.3%,35%,49%,29%,83%,79%,55%,84%,58%,73%,0%,27%,88%,73%,29%,22%,0%,52%,33%,0%
O=C(Nc1cccc(Oc2ccc3nccn3n2)c1)Nc1cccc(C(F)(F)F)c1,71%,0%,25%,0%,64%,21%,0%,42%,0%,38%,0%,17%,3%,10%,30%,0%,3%,68%,26%,0%
CCN1CCN(CCCC(=O)Nc2n[nH]c3nc(-c4ccc(O)cc4)c(Br)cc23)CC1 [SB-731579],66%,0%,0%,23%,13%,0%,20%,0%,0%,35%,0%,0%,0%,0%,0%,0%,0%,7%,5%,17%
Cc1nnc(-c2ccc3occ(-c4ccc(S(C)=O)cc4)c3n2)o1 (centres unmarked),0%,0%,0%,3%,0%,0%,0%,0%,0%,0%,0%,0%,0%,0%,1%,0%,44%,0%,38%,0%
CN(c1ccc2c(c1)nc(NCc1ccc(F)cc1)n2C)c1ccnc(Nc2ccc(CS(C)(=O)=O)cc2)n1.Cl [GW813244],67%,33%,0%,29%,99.5%,0%,48%,68%,0%,2%,24%,26%,31%,23%,2%,0%,40%,10%,11%,0%
CC(C)c1nc(-c2cccc(NS(=O)(=O)c3ccccc3)c2)c(-c2ccnc(Nc3ccc4c(c3)CN(C)CC4)n2)s1 [GSK1649598],99.8%,100%,100%,0%,97.5%,0%,5%,98%,45%,53%,30%,6%,98.5%,84%,79%,0%,96.9%,95.5%,98.9%,0%
CCNCC(Cc1ccccc1)NC(=O)c1cc(Br)c(-c2ccnc3[nH]ccc23)s1.Cl.Cl (centres unmarked) [GSK1383280],11%,21%,23%,0%,0%,0%,0%,0%,0%,44%,0%,12%,33%,0%,0%,27%,4%,37%,0%,0%
Cc1cccc(-c2nc(Nc3ccncc3)c3sccc3n2)n1 [GW869641],20%,11%,5%,0%,79%,0%,35%,18%,4%,0%,30%,37%,44%,28%,0%,50%,5%,37%,11%,0%
CC(C)S(=O)(=O)N1CCN(Cc2ccc3c(c2)nc(NC(=O)c2ccsc2)n3C[C@H](O)c2ccccc2)CC1 [GW635815],39%,0%,0%,0%,0%,66%,25%,0%,69%,18%,0%,8%,47%,53%,53%,84%,0%,45%,2%,0%
Cc1ccc2c(-c3ccnc(Nc4ccc(C(F)(F)F)cc4)n3)cnn2n1 [GW819776],10%,2%,0%,24%,16%,0%,28%,1%,0%,20%,10%,0%,20%,0%,0%,0%,0%,0%,0%,0%
C[C@@H](Oc1cc(-n2cnc3cc(-c4cnn(C)c4)ccc32)sc1C(N)=O)c1ccccc1Cl [GSK580432],94.8%,0%,0%,57%,99.9%,68%,25%,38%,0%,0%,12%,90.6%,20%,20%,37%,60%,93.8%,32%,98.9%,0%
CC(=O)c1c(-c2ccncc2)[nH]c(-c2ccncc2)c1C [GW493036],0%,0%,1%,0%,0%,26%,0%,0%,42%,34%,0%,5%,0%,0%,9%,0%,0%,16%,0%,23%
Cn1ccc2ncnc(Oc3ccc(NC(=O)Nc4cccc(C(F)(F)F)c4)c(F)c3)c21,75%,0%,2%,0%,99.9%,31%,84%,24%,0%,27%,0%,0%,0%,18%,13%,0%,20%,17%,40%,22%
OCCn1cc(-c2cnc3nnn(Cc4ccc5ncccc5c4)c3n2)cn1,0%,0%,0%,3%,18%,0%,8%,0%,0%,0%,0%,0%,0%,0%,0%,0%,0%,0%,0%,0%
CC(C(=O)NC1CCN(c2ccnc(Nc3ccc(F)cc3)n2)C1)c1ccc(Cl)cc1 (centres unmarked) [GSK1379713],22%,0%,0%,0%,0%,14%,0%,0%,0%,12%,0%,0%,0%,0%,17%,0%,0%,12%,4%,26%
O=C(Nc1n[nH]c2cc(-c3ccco3)ccc12)C1CC1 [SB-737447],3%,0%,0%,0%,3%,0%,0%,0%,0%,4%,17%,0%,23%,24%,0%,2%,5%,21%,0%,0%
COc1cc2nccc(Nc3ccc(Oc4ccccc4)cc3)c2cc1OC.Cl [GI261656],99.2%,0%,14%,13%,0%,0%,0%,71%,5%,1%,0%,21%,0%,0%,0%,0%,0%,0%,0%,0%
C[C@@H](Oc1cc(-n2cnc3ccc(-c4ccncc4)cc32)sc1C(N)=O)c1ccccc1Cl [GSK483724],40%,20%,0%,0%,92.2%,8%,25%,0%,0%,29%,0%,41%,4%,0%,21%,10%,10%,11%,15%,0%
CNC(=O)c1ccccc1Nc1nc(Nc2cccc(CS(C)(=O)=O)c2)ncc1C.O=CO [GSK1520489],99.8%,47%,0%,0%,99.8%,90%,89%,95.1%,97.3%,0%,9%,10%,94.4%,94%,85%,96.3%,91%,0%,4%,0%
